Test results as given in PubChem BioAssay AID1851 (National Center for Advancing Translational Sciences (NCATS), 2009).
“And” between values parts separate entries of the source, which are not always exact repeats. Equal values may be shown once. Hit rate of the full screen: of about 16,000 compounds, about 5,800 (36%) were called active. About 23% were inconclusive and are not listed. Calls follow the shape of the dose curve; as a rule, active = well fitted curve in the direction sought with a large enough effect; inconclusive = small, poorly fitted or top-dose-only effect, or effect the other way; inactive = no such curve, though single readings can be large or run the other way. The list shows a part of the results. Some compounds were tested as several samples or in several runs, with calls that do not always agree.

Target: Cytochrome P450 2C19 (Homo sapiens) (UniProt P33261)
Sequence (P33261 whole entry, looked up): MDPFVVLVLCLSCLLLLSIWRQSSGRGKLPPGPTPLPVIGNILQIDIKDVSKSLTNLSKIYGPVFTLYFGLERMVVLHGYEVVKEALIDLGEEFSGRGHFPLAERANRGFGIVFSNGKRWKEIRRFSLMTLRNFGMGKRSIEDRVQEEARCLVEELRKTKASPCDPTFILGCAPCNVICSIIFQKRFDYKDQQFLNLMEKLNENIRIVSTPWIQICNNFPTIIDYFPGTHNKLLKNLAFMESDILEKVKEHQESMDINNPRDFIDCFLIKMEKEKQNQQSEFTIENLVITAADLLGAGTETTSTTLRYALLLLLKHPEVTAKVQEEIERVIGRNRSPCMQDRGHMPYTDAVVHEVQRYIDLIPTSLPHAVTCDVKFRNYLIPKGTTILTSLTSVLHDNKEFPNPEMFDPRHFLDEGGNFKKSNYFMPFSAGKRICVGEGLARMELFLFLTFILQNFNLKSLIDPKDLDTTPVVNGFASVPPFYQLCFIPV
Test: Cytochrome panel assay with activity outcomes
Conditions: recombinant CYP, pro-luciferin dealkylation, luminescence, p450-cyp2c19; series mostly up to 57.1 µM
Method: The P450 gene superfamily is involved in the metabolism and clearance of xenobiotics. This assay used various human CYP P450 isozymes to measure the dealkylation of various pro-luciferin substrates to luciferin. The luciferin is then measured by luminescence after the addition of a luciferase detection reagent. Pro-luciferin substrate concentration in the assay was equal to its KM for its CYP P450 isozyme. Inhibitors and some substrates limit the production of luciferin, and decrease measured luminescence.
NCGC Assay Protocol Summary:
1, Reagent, 2 uL, Isozyme and Pro-Luciferin
2, Library compounds, 23 nl, 40 uM to 0.24 nM dilution series
3, Controls, 23 nl, Isozyme specific inhibitor
4, Reagent, 2 uL, NADPH regeneration solution
5, Incubation time, 60 min, Isozyme specific temperature
6, Reagent, 4ul, Detection reagent
7, Incubation time, 20 min, Isozyme specific temperature
8, Detection, 1 sec, ViewLux luminescent read
The luciferase-based P450-GloTM Screening Systems were obtained from Promega (Madison, WI) for CYP 1A2 (V9770), CYP 2C9 (V9790), CYP2 C19 (V9880), CYP 2D6 (V9890), and CYP 3A4 Luciferin-PPXE (V9910) and were adapted for 1,536-well microplates and an automated protocol. The control compounds furafylline for 1A2 (F124), sulfaphenazole for CYP 2C9 (S0758), ketoconazole for CYP 2C19 (K1003), quinidine for 2D6 (Q3625), and ketoconazole for 3A4 (K1003) were purchased from Sigma Aldrich (St. Louis, MO). Recombinant P450 enzymes were obtained from baculovirus constructs expressed in insect cells (BD/Gentest).
Medium-binding white solid Kalypsys plates used. Mixtures kept on ice. 1A2: 10 nM 1A2, 100 uM Luc-ME, 100 mM KPO4; 2C9: 10 nM 2C9, 100 uM Luc-H, 25 mM KPO4; 2C19: 5 nM 2C19, 10 uM Luc-H EGE, 50 mM KPO4; 2D6: 5 nM 2D6, 30 uM Luc-ME EGE, 100 mM KPO4; 3A4: 10 nM, 25 uM Luc-PPXE. All amounts are reflected in their final concentration, working concentration is 2x.
NADPH regeneration solution: 1.3 mM NADP+, 3.3 mM glucose-6-phosphate, 3.3 mM MgCl2, 0.4 U/mL glucose-6-phosphate dehydrogenase for all isozymes, 200 mM KPO4 for 3A4. Mixture prepared at RT but kept on ice during automated run.
RT incubation in auxilliary plate hotel for 1A2, 2D6, and 3A4; 37C for 2C9 and 2C19.
Keywords: P450, CYP1A2, CYP2C19, CYP2C9, CYP2D6, CYP3A4, Luciferase, MLSMR, MLSCN, NIH Roadmap, qHTS, NCGC
% is scaled to controls: 0 for no effect and ±100 for the full control effect.

Row | Compound | AC50 | activity, negative = inhibition
1 | N[C@@H](CCCCP(=O)(O)O)C(=O)O | inactive | 
2 | CN1C(=O)COc2c(C(=O)N[C@@H]3CN4CCC3CC4)cc(Cl)cc21 | inactive | 
3 | CCCN(CCC)[C@@H]1CCc2ccc(O)cc2C1 | inactive | 
4 | O=C(O)CC[N+](=O)[O-] | inactive | 
5 | O=c1ccc2[nH]cc(C3=CCNCC3)c2[nH]1 | 126 nM (active) | 
6 | O=C(O)Cc1ccc([N+](=O)[O-])cc1[N+](=O)[O-] |  | -28.8% [at 11.4 µM] (inactive)
7 | CNC(C)Cc1ccccc1Sc1ccc(O)cc1 (stereo not given) | 10000 nM (active) | 
8 | O=C(Nc1ccc(F)cc1F)c1cccnc1Oc1cccc(C(F)(F)F)c1 | 1260 nM (active) | 
9 | CNC[C@H](O)c1ccc(O)cc1 | inactive | 
10 | O=C(O)CP(=O)(O)c1ccc(Cl)cc1 | inactive | 
11 | NC[C@H](O)c1ccc(O)cc1 | inactive | 
12 | CCCN(CCC)[C@@H]1CCc2cccc(O)c2C1 | inactive | 
13 | O=P(c1ccccc1)(c1ccccc1)N1CC2(CC2)CC(O)(c2ccccc2)C1 (stereo not given) | inactive | 
14 | COc1ccc(CCNc2cc(-c3ccccc3)nc3ncnn23)cc1 | 11200 nM (active) | 
15 | COC(=O)[C@@H]1[C@@H](O)[C@@]2(O)c3c(OC)cc(OC)cc3O[C@@]2(c2ccc(OC)cc2)[C@H]1c1ccccc1 |  | 8.06% [at 11.4 µM] (inactive)
16 | CCC(=O)O[C@@](Cc1ccccc1)(c1ccccc1)[C@@H](C)CN(C)C | inactive | 
17 | O=c1cccc2n1CC1CNC[C@H]2C1 | inactive | 
18 | O=C(CNS(=O)(=O)c1ccc(Br)s1)N1CCC2(CC1)OCCO2 | 2820 nM (active) | 
19 | CC[C@H]1CN2CC[C@@H]1C[C@H]2[C@@H](O)c1ccnc2ccc(OC)cc12 | inactive | 
20 | N#Cc1ccc(CN2CCC3(CC2)CCN(C(=O)Oc2ccccc2)CC3)cc1 | inactive | 

Row | Compound | AC50 | activity, negative = inhibition
21 | CCOC(C(=O)OCCCN(CC)CC)(c1ccccc1)c1ccccc1 | inactive | 
22 | O=C(O)c1nn(Cc2ccc(Cl)cc2Cl)c2ccccc12 | inactive | 
23 | Cc1nc2ccccc2c(=O)n1-n1cnnc1 | inactive | 
24 | CC(C)n1cnc2c(C(=O)N[C@H]3CN4CCC3CC4)cc(Cl)cc21 | 1000 nM (active) | 
25 | O=C(Cc1ccc(Cl)c(Cl)c1)N1CCCC[C@H]1CN1CCCC1 | inactive and 6.31 µM (active) | 
26 | C[N+]1(C)[C@@H]2CC[C@H]1CC(OC(=O)c1c[nH]c3ccccc13)C2 (stereo not given in full) | inactive | 
27 | O=C1C2CCN(CC2)C1(CO)CO | 631 nM (active) | -4.59% [at 11.4 µM] (inactive)
28 | C[N+](C)(C)CCCCCC[N+](C)(C)C | inactive | 
29 | NC(=O)CN1C[C@@H](O)CC1=O | inactive | 
30 | O=C(CNS(=O)(=O)c1cccs1)N1CCC2(CC1)OCCO2 | 7080 nM (active) | 
31 | COc1ccc(-n2nc(C(F)(F)F)cc2-c2ccc(Cl)cc2)cc1 | 7940 nM (active) | 
32 | C[C@H]1C(=O)O[C@@H]2CCN3CC=C(COC(=O)[C@@](C)(O)[C@@]1(C)O)[C@H]23 | inactive | 
33 | O=C1NCN(c2ccccc2)C12CCN(C[C@H]1COc3ccccc3O1)CC2 | 7940 nM (active) | 
34 | O=C(Nc1ccccc1)N1CCCC2(CCN(C(=O)Oc3ccccc3)CC2)C1 | inactive | 
35 | O=C(O)Cc1cccnc1C(=O)O | inactive | 
36 | CCN1C[C@]2(C)CC[C@H](O)[C@@]34[C@@H]5CC6[C@@H](OC)C[C@@](O)([C@@H]5[C@@H]6O)[C@H](C[C@@H]23)[C@H]14 | inactive | 
37 | CCCN1CCC[C@H](c2cccc(O)c2)C1 | inactive | 
38 | COc1ccc2[nH]cc(C3=CCNCC3)c2c1 | inactive | 
39 | O=C(Oc1ccc([N+](=O)[O-])cc1)N1CCC(N2CCCCC2)CC1 | inactive | 
40 | C[C@H](N)[C@@H](O)c1ccccc1 |  | 20.9% [at 25.6 µM] (inactive)

Row | Compound | AC50 | activity, negative = inhibition
41 | COc1cc([C@@H](O)CN)ccc1O | inactive | 
42 | C[C@@H]1O[C@H]1P(=O)(O)O | inactive | 
43 | Cc1ccc(NC(=[OH+])c2cc3ccccc3cc2O)c(C)c1.Cc1ccc(NC(=[OH+])c2cc3ccccc3cc2O)c(C)c1.[Ni] | 2000 nM (active) | 
44 | CC(C)(O)/C=C\C(=O)[C@](C)(O)[C@H]1[C@H](O)C[C@]2(C)[C@@H]3CC=C4[C@@H](C=C(O)C(=O)C4(C)C)[C@]3(C)C(=O)C[C@@]12C |  | -7.19% [at 11.4 µM] (inactive)
45 | COc1ccc(C(=O)c2c(C)n(CCN3CCOCC3)c3cc(I)ccc23)cc1 | inactive | 
46 | CCCn1c(C)c(C(=O)c2ccc3ccccc3c2)c2ccccc21 | 2000 nM (active) | 
47 | COc1ccc2c(c1)C13CCCC[C@@H]1C(C2)N(C)CC3 (stereo not given in full) | inactive | 
48 | CC(O)(CS(=O)(=O)c1cccc(C(F)(F)F)c1)C(=O)Nc1cccc(C(F)(F)F)c1 (stereo not given) | 2510 nM (active) | 
49 | Cc1nccc2c1[nH]c1ccccc12 | inactive | 
50 | COC(=O)C1(C)C=C2C(=C(C)C(=O)C2C)CN1 (stereo not given) | inactive | 
51 | CCCCN1C(=O)C(C2c3ccccc3C(=O)N2Cc2ccccc2)C(=O)NC1=S (stereo not given) | 25100 nM (active) | 
52 | NCCP(=O)(O)O |  | 26% [at 11.4 µM] (inactive)
53 | COc1ccc2c(c1OC)CN1CCc3cc4c(cc3[C@H]1C2)OCO4 | 1260 nM (active) | 
54 | CC[C@]1([C@H]2O[C@@H]([C@@H]3O[C@](O)(CO)[C@@H](C)C[C@H]3C)C[C@H]2C)CC[C@@H]([C@]2(C)CC[C@@]3(C[C@@H](O)[C@@H](C)[C@@H]([C@H](C)[C@H](OC)[C@H](C)C(=O)O)O3)O2)O1 | inactive | 
55 | N#Cc1ccc(CN2CC[C@@]3(CCCNC3)C2)cc1 | inactive | 
56 | C=CCN1C[C@@H](C)N([C@H](c2ccc(C(=O)N(CC)CC)cc2)c2cccc(OC)c2)C[C@H]1C | inactive | 
57 | CC(C)C[C@H](NP(=O)(O)O[C@@H]1O[C@@H](C)[C@@H](O)[C@@H](O)[C@H]1O)C(=O)N[C@@H](Cc1c[nH]c2ccccc12)C(=O)O | inactive | 
58 | COCCCn1c(N)c(C(=O)Nc2sc3c(c2C(=O)OC)CCCC3)c2nc3ccccc3nc21 | 3550 nM (active) | 
59 | c1ccc2c(N3CCNCC3)cccc2c1 | inactive | 
